According to PMC7862700, “An all-to-all approach to the identification of sequence-specific readers for epigenetic DNA modifications on cytosine”:

Key:
Assay in all cases: DAPPL (digital affinity profiling via proximity ligation, sequencing); 10 mM Tris-HCl pH 7.5, 50 mM NaCl, 1 mM DTT, 4% glycerol, room temperature, 30 min; GST-TFs on glutathione beads, 16-mer random dsDNA library, 0.1% formaldehyde crosslink after washing; high values mean tight binding
[1] = target: T1, FEV (Homo sapiens, UniProt Q99581 1-238); details: protein: recombinant; tags: N-terminal GST; dsDNA, one strand shown
T1 sequence: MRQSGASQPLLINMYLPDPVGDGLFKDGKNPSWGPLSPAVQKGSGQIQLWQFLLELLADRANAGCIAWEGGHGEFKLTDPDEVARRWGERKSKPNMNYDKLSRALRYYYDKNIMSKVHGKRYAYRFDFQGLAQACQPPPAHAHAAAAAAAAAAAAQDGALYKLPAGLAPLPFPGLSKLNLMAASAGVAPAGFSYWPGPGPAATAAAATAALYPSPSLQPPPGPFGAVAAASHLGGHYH
In short: (§1)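 Pools were built from human transcription factors expressed in yeast as GST fusions, captured on glutathione beads and DNA-barcoded, along with a tag-only sample. Incubation with 200 nmole of a 16-mer random double-stranded DNA library lasted 30 min at room temperature in Tris/NaCl/DTT/glycerol buffer, and was followed by washing, 0.1% formaldehyde crosslinking, proximity ligation, PCR amplification and Illumina NextSeq500 sequencing. Binding signal is the quotient of each hexamer's read frequency for a factor and its frequency for the tag-only sample.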

[2] = target: ETV5 (Homo sapiens, UniProt P41161 1-510); details: protein: recombinant; tags: N-terminal GST; dsDNA, one strand shown
ETV5, sequence (P41161 whole entry): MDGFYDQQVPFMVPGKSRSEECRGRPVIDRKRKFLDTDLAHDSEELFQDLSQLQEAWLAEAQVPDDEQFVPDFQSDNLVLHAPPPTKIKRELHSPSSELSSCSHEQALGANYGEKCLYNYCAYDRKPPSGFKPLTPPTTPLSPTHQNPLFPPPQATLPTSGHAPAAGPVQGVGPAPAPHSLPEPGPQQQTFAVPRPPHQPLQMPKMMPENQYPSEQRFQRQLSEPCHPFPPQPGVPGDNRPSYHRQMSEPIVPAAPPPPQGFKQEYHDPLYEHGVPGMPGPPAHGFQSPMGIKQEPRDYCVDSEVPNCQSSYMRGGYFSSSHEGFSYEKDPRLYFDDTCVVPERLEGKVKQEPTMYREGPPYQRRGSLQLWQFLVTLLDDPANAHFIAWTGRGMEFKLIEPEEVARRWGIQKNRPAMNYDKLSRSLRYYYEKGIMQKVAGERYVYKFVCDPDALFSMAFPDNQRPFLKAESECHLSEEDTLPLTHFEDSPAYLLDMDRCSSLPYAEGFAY
In short: as §1

[3] = target: HSF1 (Homo sapiens, UniProt Q00613 1-529); details: protein: recombinant; tags: N-terminal GST; chain copies: 3; dsDNA, one strand shown
HSF1, sequence (Q00613 whole entry): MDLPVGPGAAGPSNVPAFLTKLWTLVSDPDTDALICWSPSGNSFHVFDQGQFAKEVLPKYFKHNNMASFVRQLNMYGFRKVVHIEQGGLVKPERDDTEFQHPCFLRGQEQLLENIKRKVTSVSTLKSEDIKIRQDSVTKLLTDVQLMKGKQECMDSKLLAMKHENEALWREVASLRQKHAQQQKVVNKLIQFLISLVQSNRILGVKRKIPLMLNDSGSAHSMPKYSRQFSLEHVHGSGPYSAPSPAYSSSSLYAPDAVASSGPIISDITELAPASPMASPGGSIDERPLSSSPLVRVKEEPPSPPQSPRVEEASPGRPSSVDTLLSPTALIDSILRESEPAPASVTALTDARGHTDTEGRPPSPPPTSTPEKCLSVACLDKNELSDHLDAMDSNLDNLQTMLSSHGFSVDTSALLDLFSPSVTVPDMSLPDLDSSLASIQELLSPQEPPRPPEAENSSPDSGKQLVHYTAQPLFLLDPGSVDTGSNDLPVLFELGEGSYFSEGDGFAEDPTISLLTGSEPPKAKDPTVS
In short: as §1

[4] = target: T2, SPIC (Homo sapiens, UniProt Q8N5J4 1-248); details: protein: recombinant; tags: N-terminal GST; dsDNA, one strand shown
T2 sequence: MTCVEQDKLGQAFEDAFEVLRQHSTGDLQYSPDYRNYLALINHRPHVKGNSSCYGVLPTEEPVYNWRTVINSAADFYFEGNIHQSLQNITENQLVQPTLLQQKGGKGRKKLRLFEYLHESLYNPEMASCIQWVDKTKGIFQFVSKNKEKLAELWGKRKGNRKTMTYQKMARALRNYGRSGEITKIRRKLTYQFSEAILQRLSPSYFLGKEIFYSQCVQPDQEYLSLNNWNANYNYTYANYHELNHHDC
In short: as §1

[5] = target: ELF4 (Homo sapiens, UniProt Q99607 1-663); details: protein: recombinant; tags: N-terminal GST; dsDNA, one strand shown
ELF4, sequence (Q99607 whole entry): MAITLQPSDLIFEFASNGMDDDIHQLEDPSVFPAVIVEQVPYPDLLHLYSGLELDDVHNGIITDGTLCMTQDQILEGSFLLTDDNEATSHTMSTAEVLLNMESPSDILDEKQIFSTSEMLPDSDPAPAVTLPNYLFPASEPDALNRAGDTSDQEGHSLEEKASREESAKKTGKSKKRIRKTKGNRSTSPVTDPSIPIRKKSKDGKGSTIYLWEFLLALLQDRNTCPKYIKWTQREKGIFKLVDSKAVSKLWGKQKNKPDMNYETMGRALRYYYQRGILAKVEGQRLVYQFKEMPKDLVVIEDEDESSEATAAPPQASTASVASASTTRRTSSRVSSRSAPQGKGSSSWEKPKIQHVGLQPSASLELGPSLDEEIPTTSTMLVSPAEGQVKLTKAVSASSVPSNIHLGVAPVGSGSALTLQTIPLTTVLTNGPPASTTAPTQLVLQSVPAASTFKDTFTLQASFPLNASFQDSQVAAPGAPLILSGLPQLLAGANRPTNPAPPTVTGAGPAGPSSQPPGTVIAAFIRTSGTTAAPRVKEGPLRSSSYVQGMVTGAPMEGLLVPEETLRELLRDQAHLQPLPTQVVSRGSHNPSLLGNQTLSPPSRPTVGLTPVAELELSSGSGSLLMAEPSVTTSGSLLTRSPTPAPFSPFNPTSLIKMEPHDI
In short: as §1

[6] = target: T3, ELK4 (Homo sapiens, UniProt P28324-2 1-405); details: protein: recombinant; tags: N-terminal GST; dsDNA, one strand shown
T3 sequence: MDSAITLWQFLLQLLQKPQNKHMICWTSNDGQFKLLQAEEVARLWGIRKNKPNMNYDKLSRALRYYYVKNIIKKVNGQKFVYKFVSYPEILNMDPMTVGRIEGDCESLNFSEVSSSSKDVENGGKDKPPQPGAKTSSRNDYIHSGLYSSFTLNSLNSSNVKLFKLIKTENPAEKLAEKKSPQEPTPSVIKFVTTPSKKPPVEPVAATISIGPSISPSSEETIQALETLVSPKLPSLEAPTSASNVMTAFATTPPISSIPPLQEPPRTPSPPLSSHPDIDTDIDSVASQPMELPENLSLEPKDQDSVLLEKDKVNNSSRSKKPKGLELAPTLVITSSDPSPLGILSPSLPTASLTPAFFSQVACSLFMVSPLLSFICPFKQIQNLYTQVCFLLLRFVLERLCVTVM
In short: as §1

[7] = target: T4, ETV2 (Homo sapiens, UniProt O00321 1-342); details: protein: recombinant; tags: N-terminal GST; dsDNA, one strand shown
T4 sequence: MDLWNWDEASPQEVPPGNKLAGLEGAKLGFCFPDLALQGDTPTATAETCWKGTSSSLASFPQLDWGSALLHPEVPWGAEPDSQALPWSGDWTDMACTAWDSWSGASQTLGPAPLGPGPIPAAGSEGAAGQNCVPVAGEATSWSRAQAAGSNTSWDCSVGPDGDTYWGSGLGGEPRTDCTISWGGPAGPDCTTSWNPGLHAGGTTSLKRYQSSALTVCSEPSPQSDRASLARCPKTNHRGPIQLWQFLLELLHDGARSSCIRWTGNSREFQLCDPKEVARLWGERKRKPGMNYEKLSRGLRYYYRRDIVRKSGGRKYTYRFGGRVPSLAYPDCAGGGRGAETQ
In short: as §1

[8] = target: T5, ELF3 (Homo sapiens, UniProt P78545 1-371); details: protein: recombinant; tags: N-terminal GST; dsDNA, one strand shown
T5 sequence: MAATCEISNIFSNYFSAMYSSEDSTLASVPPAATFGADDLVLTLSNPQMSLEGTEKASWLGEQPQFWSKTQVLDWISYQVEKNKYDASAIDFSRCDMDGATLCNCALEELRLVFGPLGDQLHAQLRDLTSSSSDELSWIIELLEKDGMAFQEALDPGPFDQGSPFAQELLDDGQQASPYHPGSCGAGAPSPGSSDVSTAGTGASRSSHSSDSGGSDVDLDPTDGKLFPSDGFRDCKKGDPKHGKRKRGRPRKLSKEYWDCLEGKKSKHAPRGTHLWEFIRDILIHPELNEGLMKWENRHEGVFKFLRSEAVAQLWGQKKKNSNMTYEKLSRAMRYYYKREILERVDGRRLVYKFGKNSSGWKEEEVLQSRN
In short: as §1

[9] = target: CRX (Homo sapiens, UniProt O43186 1-299); details: protein: recombinant; tags: N-terminal GST; dsDNA, one strand shown
CRX, sequence (O43186 whole entry): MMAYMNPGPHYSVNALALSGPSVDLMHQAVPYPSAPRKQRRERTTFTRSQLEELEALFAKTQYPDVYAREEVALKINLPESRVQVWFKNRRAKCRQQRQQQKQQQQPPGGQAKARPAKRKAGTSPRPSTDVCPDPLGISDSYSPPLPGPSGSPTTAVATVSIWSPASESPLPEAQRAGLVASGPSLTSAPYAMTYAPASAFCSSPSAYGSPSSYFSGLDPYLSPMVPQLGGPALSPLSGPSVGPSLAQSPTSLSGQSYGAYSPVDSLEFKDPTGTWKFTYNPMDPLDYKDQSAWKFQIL
In short: as §1

[10] = target: ETV1 (Homo sapiens, UniProt P50549 1-477); details: protein: recombinant; tags: N-terminal GST; dsDNA, one strand shown
ETV1, sequence (P50549 whole entry): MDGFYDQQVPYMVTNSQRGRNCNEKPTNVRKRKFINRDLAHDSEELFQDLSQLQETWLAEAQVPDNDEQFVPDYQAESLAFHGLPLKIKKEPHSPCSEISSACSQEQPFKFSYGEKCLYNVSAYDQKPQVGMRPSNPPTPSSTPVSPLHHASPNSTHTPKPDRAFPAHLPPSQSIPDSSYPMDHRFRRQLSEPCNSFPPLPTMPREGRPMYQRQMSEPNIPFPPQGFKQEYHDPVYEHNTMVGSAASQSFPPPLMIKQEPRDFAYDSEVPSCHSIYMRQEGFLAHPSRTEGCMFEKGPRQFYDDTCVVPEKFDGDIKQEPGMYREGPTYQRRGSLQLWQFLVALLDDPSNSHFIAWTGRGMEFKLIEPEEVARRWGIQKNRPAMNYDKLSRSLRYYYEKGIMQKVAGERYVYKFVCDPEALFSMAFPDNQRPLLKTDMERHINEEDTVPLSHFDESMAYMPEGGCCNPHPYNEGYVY
In short: as §1

## CGGCTT
[1]
  binding signal: 1.14 fold enrichment (6-mer frequency, TF over GST control)
[2]
  binding signal: 1.16 fold enrichment (6-mer frequency, TF over GST control)
[3]
  binding signal: 1.35 fold enrichment (6-mer frequency, TF over GST control)
[4]
  binding signal: 1.13 fold enrichment (6-mer frequency, TF over GST control)
[5]
  binding signal: 1.1 fold enrichment (6-mer frequency, TF over GST control)
[6]
  binding signal: 1.09 fold enrichment (6-mer frequency, TF over GST control)
[7]
  binding signal: 1.27 fold enrichment (6-mer frequency, TF over GST control)
[8]
  binding signal: 1.15 fold enrichment (6-mer frequency, TF over GST control)
[9]
  binding signal: 1.95 fold enrichment (6-mer frequency, TF over GST control)
[10]
  binding signal: 1.2 fold enrichment (6-mer frequency, TF over GST control)
